# Bioassay records from PubChem.
# Not all results are given here.
# aSyn 5UTR act: Activators working through SNCA 5'UTR binding (MLPCN) | alpha-synuclein 5'UTR reporter, activators screen | AID 1814 | 7.1% of 300,000 active | activity score, % (tested at 7.5 µM), hits read low; in the data active = activity score below about -60%
# * = called active by the depositor.
SMILES,aSyn 5UTR act
CC1CCC(NC(=O)c2cc3c(s2)CCCC3)CC1 (stereo unspecified),-116*
CCOc1ccc(C(=O)N[C@H](C(=O)Nc2cccc(S(=O)(=O)N3CCCCC3)c2)C(C)C)cc1,76
O=C(NC12CC3CC(CC(C3)C1)C2)c1ccc(-c2ccccc2Cl)o1,-220*
O=C(CCC(=O)c1cccs1)c1cccs1,-69*
O=C(COc1ccccc1)Nc1nc2c(s1)CCCC2,-88*
CC(=O)Nc1nc2ccc(NC(=O)c3ccco3)cc2s1,-77*
O=C(NC1CCCCC1)c1cc2nc3c(c(C(F)(F)F)n2n1)CCCC3,-136*
O=C(Oc1c(CN2CCOCC2)cc(Cl)c2cccnc12)c1ccccc1F,106
C(=N\Nc1nc2ccccc2[nH]1)/c1cccc2nccnc12,67
CC(C)C(=O)Nc1cccc(-c2csc(-c3ccccc3)n2)c1,-70*
O=C(c1ccco1)n1c(=S)nc2ccccn21,-172*
CN(C)N1C(=O)/C(=C/c2ccco2)SC1=Nc1ccccc1,-64*
CCOC(=O)C1(Cc2cccc(OC)c2)CCCN(C(=O)c2cc(C)[nH]n2)C1 (stereo unspecified),-130*
O=C(N/N=C/c1ccc[nH]1)c1sc2ccccc2c1Cl,-105*
Cc1ccc(NC(=O)c2ccc(NCCN)c([N+](=O)[O-])c2)cc1,-99*
CCOC(=O)Cn1cnc(-c2ccc([N+](=O)[O-])cc2)c1,-77*
C=CCc1c(C)nc2c(-c3ccccc3)cnn2c1N1CCOCC1,-175*
Cc1cc(N2CCOCC2)nc2ccc(Cl)cc12,-111*
Cc1cc(C)nc(Nc2nc3ccccc3s2)n1,-177*
C=CCOc1ccc(/C=C2\SC(N3CCCCC3)=NC2=O)cc1,-66*
O=C(Nc1ccc(CN2CCOCC2)cc1)c1ccc(Cl)cc1Cl,-96*
CCN1C(=S)SC(=O)C1=C1C=C(C)N(Cc2ccco2)C(C)=C1,-132*
Fc1ccc2nc(N3CCOCC3)sc2c1,-131*
CCN1CCN(c2ccc(NC(=O)c3ccc(F)cc3)cc2Cl)CC1,-94*
COC(=O)c1ccc(C)c(NS(=O)(=O)c2ccc(OC)cc2)c1,82
SMILES,aSyn 5UTR act
O=C(Nc1ccc2oc(-c3ccccc3)nc2c1)c1cccs1,-295*
CC(=O)c1ccc(Sc2ccc(C(C)=O)cc2)cc1,-64*
CN(CC(=O)Nc1nc2ccccc2s1)S(=O)(=O)c1ccccc1,-83*
CC1CCc2c(nc3sc4c(c3c2N)CCCC4)C1 (stereo unspecified),-125*
Clc1ccc2nc3c4ccccc4cnn3c2c1,-160*
Cc1csc(SCc2nnc(-c3ccccc3Br)o2)n1,-88*
CCCN=C(C)C1=C(O)c2ccccc2C1=O,-94*
COc1ccc2oc(=N)c(C(=O)Nc3cccc(C)c3C)cc2c1,-158*
Cc1nnc(SCC(=O)Nc2sc3c(c2C#N)CCCCC3)n1N,-74*
COc1ccc(OCc2cc(C(=O)N(C)Cc3nnc(C)o3)no2)c(Cl)c1,-121*
O=C(NOCc1ccccc1)c1ccccc1,-92*
O=C(Nc1ccc(NC(=O)C2CC2)cc1)c1ccco1,-92*
CCCn1c(O)c(C=Nc2ccccc2)sc1=S,-86*
O=C(COC(=O)c1ccccc1-n1cnnn1)c1ccc(Br)cc1,-95*
COc1ccc(C(=O)NCCn2ccc3ccccc32)cc1,-131*
C=C(C)c1sc(-c2ccc(Cl)cc2)nc1C,-223*
Clc1cccc(/C=N/Nc2nnc(Cl)c3ccccc23)c1,-197*
COc1ccc(NC(=O)COc2ccc(/C=N/NC(=O)c3cccnc3)cc2OC)cc1,-105*
CCC(C)NC(=O)Cc1c(C)c2cc3c(cc2oc1=O)OC(C)(C)CC3 (stereo unspecified),-118*
CC(=O)N1CCC(=NNC(=O)c2cccs2)CC1,-115*
CN[C@H]1CCc2cc(OC)c(OC)c(OC)c2-c2ccc(OC)c(=O)cc21,90
Nc1nonc1-n1nnc(C(=O)N/N=C/c2ccc(OCc3ccccc3F)cc2)c1CNc1ccccc1,-75*
CCOc1ccc(NCc2nc3ccccc3n2CCOc2ccccc2)cc1,-67*
COc1ccccc1NC(NC(=O)c1ccco1)C(=O)c1ccccc1 (stereo unspecified),-85*
Fc1ccc(COc2cccc3cccnc23)cc1,-141*
SMILES,aSyn 5UTR act
O=C(Nc1ccc(Br)cc1)N1CCc2ccccc2C1,-161*
CCOC(=O)c1sc(=NC(=O)c2ccccc2)n(C)c1C,-134*
COc1ccc(NC(=O)CSCc2ccccc2C)cc1,-90*
CCc1c(C)sc(NC(=S)Nc2nc(C)cc(C)n2)c1C(=O)OC,-98*
Nc1ccc2oc3ccc(N)cc3c(=O)c2c1,-103*
O=C(Nc1ccn(Cc2ccc(Cl)cc2)n1)c1ccc2c(c1)OCO2,-70*
O=C1OC(/C(=C\Nc2cc(Cl)ccc2O)[N+](=O)[O-])c2ccccc21 (stereo unspecified),-102*
CCSc1nsc(NC(=O)Nc2ccccc2F)n1,-183*
COc1ccc(Oc2nc(-c3ccccn3)nc3ccccc23)cc1,-110*
CCc1ccc(-c2cc3c(=O)n(CC(=O)NCc4ccccc4F)ncn3n2)cc1,-70*
COc1cc(/C=N\NC(=O)c2ccc(C)nc2)ccc1OC(=O)c1ccc2c(c1)OCO2,-67*
O=C(NCCc1c[nH]c2ccccc12)c1cccnc1,-67*
Cc1ccc(C)n1-c1cccc(NC(=O)c2ccccc2)c1,-73*
CCOC(=O)c1c(C)oc2c1c1c(c3ccccc32)OCN(CCCC(=O)O)C1,-108*
O=C(O)C1CCC(c2ccc(-c3ccccc3)cc2)CC1 (stereo unspecified),-84*
CNc1nc(-c2ccc3c(c2)CCN3C(=O)c2ccccc2F)cs1,-90*
COc1cc(/C=N/NC(=O)CN2CCCCC2)ccc1OCc1ccc(Br)cc1,-154*
C/C(CC(C)(C)C1CCCCC1)=N\NC(N)=S,-76*
CN(C)S(=O)(=O)c1ccc(C(=O)Nc2nc3ccccc3[nH]2)cc1,-109*
Cc1ccc(N=Nc2c(C)[nH]n(C(N)=S)c2=O)cc1C,-258*
Cc1ccc(C(=O)CCNc2ccc(Br)cc2)o1,-99*
O=C(NCC1CCCO1)Nc1ccc(Cl)cc1 (stereo unspecified),-73*
Cc1c(C(=O)Nc2cccc([N+](=O)[O-])c2)csc1-c1ccccc1,-130*
CCCc1cc(C(=O)Nc2ccc(C)cc2)no1,-104*
CCCN1Cc2cccc(C(=O)Nc3ccc(-c4nc5ccccc5[nH]4)cc3)c2C1=O,-62*
SMILES,aSyn 5UTR act
Cc1cc(O)ccc1Nc1nc(-c2cccnc2)cs1,-281*
On1c(-c2ccccc2)nc2ccc(Cl)cc21,-149*
CC(=O)Nc1ccc2nc(NC(=O)COc3ccccc3Cl)sc2c1,-69*
Cc1cc(NS(=O)(=O)c2ccc(NC(=O)c3cc4c(=O)n5ccccc5nc4s3)cc2)nc(C)n1,-79*
CN(C)c1ccc(C(=O)N=c2sccn2C)cc1[N+](=O)[O-],-117*
COc1cccc(OC)c1-c1nn2c(-c3ccco3)nnc2s1,-78*
Cc1ccc(-c2csc(NC(=O)c3cccc(C)c3)c2C(=O)O)cc1,-71*
O=C(NC(=S)Nc1ccc2c(c1)OCO2)c1ccccc1,-199*
O=C(Nc1ccc(Cl)cc1)c1csc(-c2ccccc2)n1,-68*
NC(=O)c1c(NC(=O)c2ccccc2)sc2c1CCC2,-122*
COc1cccc(-c2ccc(SCc3ccccn3)nn2)c1,-84*
Cc1nnc(SCC(=O)Nc2nc(-c3ccccc3)cs2)n1N,-81*
CCN(CC)CCNC(=O)c1ccc2c(=O)n(CCc3ccccc3)c(=O)[nH]c2c1,-109*
Cc1ccc(NC(=O)CCCC2CCCCC2)c(O)c1,-150*
